TPT1 inhibitor = inhibitors of Candida albicans tRNA 2'-phosphotransferase TPT1 | 300,000 compounds, 0.81% hits | inhibition, % at 5 µM | recombinant caTPT1, FP RNA substrate dephosphorylation;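 active = inhibition above the mean of all tested compounds plus 3 SD, set per screening campaign, cut at about 24% in these data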;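 note: plate controls were DMSO alone for no effect and ferristatin control at 100 nM for full effect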
IDE inh = inhibitors of human insulin-degrading enzyme in cells; AID 434962; inhibition, % at 5.59 µM; 320,000 compounds, 0.41% hits; HEK cells, FAbetaB cleavage, fluorescence polarization; P14735;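 active = percent inhibition above the average of all tested compounds plus 3 SD, set per screening campaign, cut at about 16% in these data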;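 note: IDE supplied by intact live HEK cells; FP after avidin binding of uncleaved biotin substrate so inhibition keeps polarization high; 0% = DMSO wells and 100% = 60 µM reference IDE inhibitor Ii1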
IDE act = boosts human insulin-degrading enzyme activity in HEK cells | activation, % at 5.96 µM | P14735 | 340,000 compounds, 0.073% hits | FAbeta-B cleavage, fluorescence polarization; 0% vehicle, 100% cell-free pure enzyme wells;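 active = activation above the mean of all tested compounds plus 3 SD, set per screening campaign, cut at about 17% in these data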
Rin1-Abl PPI inh = human Rin1-Abl interaction inhibition; P00519+Q13671; TR-FRET Rin1/Abl binding, biochemical; inhibition, % at 7.35 µM; 360,000 compounds, 0.4% hits; in the data active = inhibition above about 5%, passing the limit was not always enough
Calb FLC = affects C. albicans growth with fluconazole | growth inhibition, % (test concentration not listed) | C. albicans CaCi-2 (fluconazole-resistant clinical isolate) + fluconazole, Alamar Blue growth, 48 h | AID 1979 | 300,000 compounds, 0.57% hits;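 active = growth inhibition above about 58% in most replicates, limit read from the data, passing the limit was not always enough; inconclusive = exactly half the replicates above a set limit; inactive = most replicates below a set limit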;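 note: all wells also contain fluconazole at 8 µg/ml as a sub-toxic cotreatment; 0% = median of DMSO wells and 100% = median of geldanamycin control wells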
Rpn11 block = blocks the human proteasome subunit Rpn11; 360,000 compounds, 0.59% hits; O00487; human 26S proteasome, Ub4-pepOG fluorescence polarization; 20S core pre-blocked with epoxomicin; inhibition, % at 20 µM;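 active = inhibition at 20 µM, scaled to each plate's controls, above about 33%, limit read from the data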
Target sequence (O00487 whole entry, looked up): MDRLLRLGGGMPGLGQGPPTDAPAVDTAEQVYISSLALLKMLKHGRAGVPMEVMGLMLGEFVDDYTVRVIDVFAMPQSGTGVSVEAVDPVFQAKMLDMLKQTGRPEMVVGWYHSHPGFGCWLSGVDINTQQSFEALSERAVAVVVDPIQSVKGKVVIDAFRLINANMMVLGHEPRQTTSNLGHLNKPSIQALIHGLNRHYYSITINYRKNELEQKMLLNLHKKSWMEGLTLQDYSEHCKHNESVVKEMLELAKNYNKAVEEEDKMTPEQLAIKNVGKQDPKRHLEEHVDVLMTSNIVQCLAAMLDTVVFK
caTPT1 confirm = confirmation of Candida albicans TPT1 inhibitors. shares compounds with TPT1 inhibitor. recombinant caTPT1, fluorescence polarization, RNase T1 coupled. inhibition, % at 5 µM. 2,400 compounds, 74% hits;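 active = inhibition above the primary screen limit, the mean inhibition of all tested compounds plus 3 SD, cut at about 25% in these data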
RNase T1 inh = RNase T1 inhibition in TPT1 counter-screen. shares compounds with TPT1 inhibitor. RNase T1 cleavage, fluorescence polarization, 1536-well. inhibition, % at 5 µM. 2,400 compounds, 83% hits;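 active = inhibition above the solvent-only control well mean plus 3 SD, limit set per screening run, cut at about 23% in these data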;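 note: plate controls were DMSO wells with enzyme for no effect and wells without RNase T1 for full effect; inhibitors block cleavage so intact labeled substrate keeps polarization high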
Target sequence (P00651 whole entry, looked up): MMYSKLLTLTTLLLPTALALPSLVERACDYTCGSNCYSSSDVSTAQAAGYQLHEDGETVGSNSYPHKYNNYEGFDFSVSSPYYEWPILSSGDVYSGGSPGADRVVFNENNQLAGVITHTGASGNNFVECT
IDE inh confirm = confirmation of human insulin-degrading enzyme inhibitors in cells; HEK cells, FAbetaB cleavage, fluorescence polarization; 1,200 compounds, 51% hits; shares compounds with IDE inh; inhibition, % at 5.59 µM; AID 435028;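 active = mean inhibition across triplicate wells above the cutoff set by the earlier primary insulin-degrading enzyme screen, cut at about 16% in these data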;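 note: 0% = DMSO wells and 100% = 60 µM reference IDE inhibitor Ii1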
HEK293 tox = kills HEK cells in IDE inhibitor counter-screen | shares compounds with IDE inh | HEK293 cytotoxicity, ATP luminescence | 1,200 compounds, 28% hits | inhibition, % at 5.59 µM; in the data active = inhibition above about 22%;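 note: 0% = vehicle wells and 100% = reference cytotoxic drug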
Rpn11 confirm = Rpn11 inhibition confirmation, single concentration. AID 602318. purified human 26S proteasome, Ub4-pepOG fluorescence polarization; proteasome pretreated with epoxomicin. shares compounds with Rpn11 block. 1,900 compounds, 29% hits. inhibition, % at 20 µM
MMP-2 counter = blocks human MMP-2, flagging nonselective RPN11 hits | shares compounds with Rpn11 block | recombinant MMP-2, FRET peptide cleavage fluorescence | inhibition, % at 20 µM | 1,900 compounds, 4% hits | AID 602330;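 note: human MMP-2 activated beforehand with APMA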
Thrombin FP = blocks bovine thrombin, flagging nonselective RPN11 hits; shares compounds with Rpn11 block; bovine thrombin cleavage of Ub4-pepOG, fluorescence polarization; inhibition, % at 20 µM; 1,900 compounds, 13% hits;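 active = mean inhibition at least 40% at 20 µM, or signal 3 deviations below plate average, so some actives read negative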;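 note: plate controls were thrombin with DMSO for no effect and buffer wells lacking thrombin for full effect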
An asterisk follows results filed as active; u = inconclusive; x = no result given; + = active, no number. Sampled rows, rich in hits. Any-hit rate of the full collection: about 2.3%. Cut-off read from the data, not from the text of the source, unless noted: active = inhibition above about 40%; inactive = the rest.

SMILES | TPT1 inhibitor | IDE inh | IDE act | Rin1-Abl PPI inh | Calb FLC | Rpn11 block | caTPT1 confirm | RNase T1 inh | Rpn11 confirm | MMP-2 counter | Thrombin FP | others
O=C(O)c1ccccc1N/N=C/C1=C(N2CCOCC2)C(=C\c2ccccc2)/CC1 | 25* | 5 | 6 | -3 | -3 | 60* | 93* | 102* | 15 | -34 | -84
CC(C)c1ccc2c(c1)C1Cc3ccccc3C1N2 (configuration not stated) | 29* | 2 | 5 | -1 | 0 | 57* | 13 | 22* | 2 | 6 | -3
COC(=O)c1c(NC(=O)COC(=O)c2ccc(Cl)nc2)sc(C)c1C | -2 | 5 | 1 | 0 | 4 | 4 | x | x | x | x | x
CCCC[C@@H]1C=C(C(=O)O)[C@H](c2ccc(Cl)c(Cl)c2)N1S(=O)(=O)c1ccc(C)cc1 | x | -2 | 4 | -1 | x | 11 | x | x | x | x | x
CC(C)(C)c1ccc(C(=O)OC/C(O)=C(\C#N)c2nc3ccccc3s2)cc1 | 1 | -5 | -2 | 1 | -1 | 10 | x | x | x | x | x
CCc1cc(C(=O)NNC(=S)Nc2ccccc2C)cs1 | 1 | 4 | 2 | 4 | 54 | -3 | x | x | x | x | x
C[C@H](O)[C@@H]1C(=O)N2CCc3c([nH]c4ccccc34)[C@@H]2C[C@@H]1N(C)Cc1ccc(Cl)cc1 | x | x | x | -1 | x | -2 | x | x | x | x | x
Cc1cccnc1NC(=O)CCc1c[nH]c2ccccc12 | 0 | 6 | -1 | 4 | -2 | 7 | x | x | x | x | x
Cn1cccc1/C=C1\SC(=O)N(c2ccccc2)C1=O | 24 | -3 | -1 | -5 | -33 | 3 | x | x | x | x | x
N#CCCn1nc2c(c1N)CCC2 | x | x | 5 | 6 | x | -3 | x | x | x | x | x
CCC(C)NC(=O)C1(N2C(=O)c3ccccc3C2=O)CCCC1 (configuration not stated) | x | x | 0 | 0 | x | 5 | x | x | x | x | x
COc1ccc(/C=C2\C(=O)NC(=S)N2C(=O)c2ccc(F)cc2)cc1 | 148* | 37* | -6 | 0 | -3 | + | 156* | 145* | + | 12 | + | IDE inh confirm=59*;HEK293 tox=12
COc1cc(/C=C2/CCC/C(=C\c3cc(O)c(OC)c(Cl)c3)C2=O)cc(Cl)c1O | 36* | 23* | -20 | -1 | 8 | 64* | 19 | 23* | 7 | 47* | 5 | IDE inh confirm=24*;HEK293 tox=87*
O=C(NN1C(=O)/C(=C/C=C/c2ccccc2)SC1=S)c1ccncc1 | 131* | 25* | -5 | 3 | 23 | 71* | 35* | 47* | -3 | 2 | 19 | IDE inh confirm=2;HEK293 tox=14
CCOC(=O)CSC1=NC(=O)/C(=C\c2ccc(Cl)cc2)S1 | 30* | 8 | -5 | 0 | 43 | 50* | 52* | 62* | 74* | 12 | 66*
CCOc1cc(/C=C2\SC(=O)N(c3ccc(O)cc3)C2=O)ccc1O | 70* | 14 | -22 | 0 | 25 | 68* | 74* | 77* | 15 | 1 | 6
CC(SCc1nc2sc3c(c2c(=O)[nH]1)CCCC3)C(=O)Nc1ccccn1 (configuration not stated) | 32* | 3 | 0 | 0 | 32 | 45* | 39* | 50* | 39 | -4 | 29
N#Cc1c(-c2ccc(F)cc2)cc(-c2cccnc2)nc1N | 6 | 2 | 7 | -1 | 0 | 12 | x | x | x | x | x
CCCC1=NN2C(=N)/C(=C\c3ccc(SCc4ccco4)o3)C(=O)N=C2S1 | 43* | 18* | -35 | 6 | u | 124* | 47* | 60* | 40* | -5 | 23
CCOc1cc(/C=C2\NC(=O)NC2=O)cc([N+](=O)[O-])c1O | 2 | 5 | -1 | -11 | 8 | 7 | x | x | x | x | x
COc1ccc(-n2ccnc2SCC(=O)Nc2cc(C)on2)cc1 | 1 | 1 | 4 | 2 | 1 | 12 | x | x | x | x | x
CCN(CC)c1ccc(/C=N/N=C(c2ccccc2)c2ccccc2)c(O)c1 | 36* | -4 | 7 | -1 | -2 | 50* | 98* | 104* | 0 | -22 | -24

High-throughput results (PubChem)
